From PubChem BioAssay AID1628 (Sanford-Burnham Center for Chemical Genomics, 2009)
In all, about 190,000 compounds went through this assay and about 930 (0.49%) were called active. Some of the results follow. Entries with a potency or affinity are not part of this list. A number with no mark means an inactive call.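 How the source made its calls: active means z-score of insulin promoter reporter brightness in nuclei below -3 at 5 µM, with at least 500 cells counted; inconclusive means wells with under 500 cells, flagged as toxic or sparse; inactive means the rest.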

Experiment: insulin promoter down-regulators in MIN6 cells, imaging, high-content screening, mouse beta cells (AID 1628)
Settings: MIN6 insulin promoter GFP reporter, at 5 µM, hits give low values

| Compound | z-score |
| --- | --- |
| CCCCn1c(=O)[nH]c2nc3cc(N)ccc3nc2c1=O | 4.83 |
| CC1(C)Cc2c(C#N)c(SCC(=O)c3ccccc3)nc(N3CCOCC3)c2CS1 | -3.04 (active) |
| COc1ccc(OCC(=O)Nc2ccc(S(=O)(=O)Nc3cc(C)nc(C)n3)cc2)cc1 | 3.12 |
| Cn1c(=O)[nH]c(=O)c2c1nc(N1CCCCC1)n2CCCSc1nc2ccccc2s1 | 0.01 |
| CCCC(=O)c1c(C)c2ccccc2n1C | 3.01 |
| COC(=O)c1nc2ccccn2c1F | 2.02 |
| Cc1cccc2cc3c(N)c(C(=O)N4CCc5ccccc54)sc3nc12 | 4.42 |
| Cc1ccc(-n2c(Cc3cccs3)nnc2SCC(=O)OC(C)C)cc1 | 3.05 |
| CCOc1ccccc1OCCCCCc1c(C)n[nH]c1C | -3.04 (active) |
| CCOC(=O)/C(=C/C=C1\Sc2cc(OCC)c(OCC)cc2N1CC)C(C)=O | 16.2 |
| O=C(NCc1cn2ccccc2n1)c1ccco1 | 3.67 |
| CCCCCn1c(=O)c(-c2nc3ccccc3[nH]2)c(O)c2ccccc21 | -5.3 (active) |
| COc1c2ccoc2nc2c(OC)c(O)ccc12 | -0.14 |
| COc1ccccc1NS(=O)(=O)c1cc([N+](=O)[O-])ccc1N/N=C/c1sc(N2CCOCC2)nc1-c1ccccc1 | 4.89 |
| CCCCSc1nnc(CCCCCNC(=O)OC(C)(C)C)o1 | -4.83 (active) |
| O=C(CSc1ccc(-c2ccccc2)nn1)NCC1CCCO1 (stereo unspecified) | 3.02 |
| Cc1ccc(-n2c3c(c(=O)[nH]c2=O)C(C(F)(F)F)(C(F)(F)F)NC(=O)N3)cc1 | 3.01 |
| Fc1ccc(NC(=S)NNc2ncc(C(F)(F)F)cc2Cl)c(F)c1 | -3.64 (active) |
| NS(=O)(=O)c1cccc2cccnc12 | 5.52 |
| C/C(=N\NC(=O)c1cc(-c2ccccn2)nc2ccccc12)c1cccc([N+](=O)[O-])c1 | 4.2 |
| COCCN1C(=O)/C(=C/c2ccc(N3CCCC3)cc2)SC1=S | 16.8 |
| CC1(C)Cc2c(c(N3CCOCC3)nc3sc4c(NCc5ccco5)nnnc4c23)CS1 | -6.38 (active) |
| Fc1ccc(C2CC(c3ccco3)=NN2c2ccccc2)cc1 (stereo unspecified) | 3.51 |
| COc1ccc(CCNc2ncnc3[nH]ncc23)cc1OC | -7.54 (active) |

| Compound | z-score |
| --- | --- |
| Nc1nnc(-c2cc3c(ccc4ccccc43)oc2=O)s1 | 8.81 |
| CCN1C(=O)/C(=C/c2ccc(N3CCCC3)cc2)NC1=S | 15.8 |
| Cc1cc(C)nc(SCc2ccc(C(=O)N/N=C/c3cccc(O)c3O)cc2)n1 | -3.45 (active) |
| CCN(C(=O)COC(=O)c1cccnc1Nc1cccc(C(F)(F)F)c1)C1CCS(=O)(=O)C1 (stereo unspecified) | -4.37 (active) |
| N#C/C(=C/c1ccc(N2CCOCC2)o1)c1nc2ccccc2[nH]1 | 15 |
| CC1CC(C)CN(C(=O)c2cccc3c2-c2ccccc2C3=O)C1 (stereo unspecified) | 3.97 |
| C=C(C)c1cccc(C(C)(C)NC(=O)NCC2COCCO2)c1 (stereo unspecified) | 0.86 |
| C=CCn1c(/N=C/c2ccc3c(c2)OCO3)nc2ccccc21 | 0.8 |
| COc1cc(N2CCCC2)c(OC)cc1/C=C(/C#N)c1cccc(F)c1 | 3.95 |
| C/C(=N\NC(=O)C1CCCN(S(=O)(=O)c2ccccc2)C1)c1ccccn1 (stereo unspecified) | -3.38 (active) |
| Nc1ccc(C(=O)N/N=C/c2sc(N3CCOCC3)nc2-c2ccccc2)cc1 | -4.08 (active) |
| Cn1cc(C(N)=O)c2ccccc21 | 0.12 |
| O=C(Nc1ccc(Br)cc1)C(c1ccccc1)c1ccccc1 | -0.28 |
| COc1ccc2c(c1)sc1nc(-c3ccccc3)cn12 | -7.22 (active) |
| Cc1cc(C)nc(SCSc2nc(C)cc(C)n2)n1 | 4.55 |
| CCc1ccc(CN(C)C(=O)CCc2nnc(-c3ccc(-c4ccccc4)cc3)o2)nc1 | -3.31 (active) |
| CCCCNC(=O)C1CC(=O)N(C2CCCCC2)C1 (stereo unspecified) | 3.02 |
| O=C(NC1CC1)C1CCCN1C(=O)NC1CCCCC1 (stereo unspecified) | 2.65 |
| CCN(CC)c1ccc2cc(C(=O)Nc3ccccn3)c(=O)oc2c1 | 6.12 |
| COCC(C)n1c(SCC(=O)NC(=O)Nc2ccc3c(c2)OCCO3)nc2ccccc2c1=O (stereo unspecified) | -4.52 (active) |
| Cc1cc(C(=O)NCC(=O)OCC(=O)N2CCCCCC2)ccc1[N+](=O)[O-] | -3.78 (active) |
| O=c1c(-c2ccccc2)coc2cc(O)ccc12 | 0.33 |
| O=C1Nc2ccc(NS(=O)(=O)c3cccs3)c3cccc1c23 | 1.61 |
| Cc1ccn2c(Nc3ccccc3C)c(-c3ccccn3)nc2c1 | -3.6 (active) |

| Compound | z-score |
| --- | --- |
| Cc1nonc1NC(=O)CSc1nc2c(C)cccc2cc1C#N | 12.5 |
| O=C(O)CCCCCN1C(=O)/C(=C\c2ccc(-c3ccc(Cl)cc3)o2)SC1=S | 4.23 |
| O=C(CC(=O)Nc1ccccn1)Nc1ccccn1 | -0.03 |
| Cc1nn(C)cc1N1C(=O)c2cccc3c(N)ccc(c23)C1=O | 5.94 |
| Cc1c(C(=O)O)cccc1-c1ccc(/C=C2/NC(=O)N(c3ccccc3)C2=O)o1 | 3.88 |
| CCCCN(C)C1=CC2=CC(=C(C#N)C#N)CCC2CC1 (stereo unspecified) | 16 |
| CC1=Nc2ccccc2/C1=C/c1sc(=S)n(-c2cccc(C(=O)O)c2)c1O | 3.2 |
| CC1=CN2C(=N)/C(=C/c3ccc([N+](=O)[O-])o3)C(=O)N=C2S1 | 8.52 |
| CCn1nnc2sc3c(c2c1=O)CCC(C)C3 (stereo unspecified) | 3.59 |
| O=C(N/N=C/c1ccc(O)cc1O)c1ccc(CN2C(=O)c3cccc4cccc2c34)cc1 | -3.91 (active) |
| CC(C)(C)NC(=O)/C=C/c1ccc(C(F)(F)F)cc1 | -3.15 (active) |
| N#Cc1ccc(-c2ccc(Cl)cc2)nc1SCC(=O)c1cccc(Cl)c1 | 6.91 |
| Cc1cc(C)n(-c2ccc(OCC(=O)O)nn2)n1 | 3.33 |
| COc1cc(OC)c2cc(C(=O)N/N=C/c3cccc(OC)c3O)[nH]c2c1 | -3.6 (active) |
| CCSc1ccc(C(=O)Nc2ccc(Br)cn2)cc1[N+](=O)[O-] | 1.11 |
| Cc1nn(C)c(C)c1S(=O)(=O)N(CC(=O)Nc1nccs1)c1ccc(C(C)C)cc1 | 3.98 |
| COc1cc2cccc(OC)c(=O)c2c(OC)c1OC | 0.56 |
| CCN(CC)S(=O)(=O)c1ccc2oc(C(=O)NCc3ccc(F)cc3)c(C)c2c1 | -4.31 (active) |
| Cc1cccc(NC(=O)CCNS(=O)(=O)c2cccc3nonc23)c1 | 0.73 |
| O=[N+]([O-])c1ccc(N2N=C(c3ccco3)CC2c2ccccc2)cc1 (stereo unspecified) | 3.05 |
| CCOC(=O)CN1C(=O)S/C(=C/c2ccc(N3CCCCC3)o2)C1=O | 5.8 |
| Cc1cc(C2C(C#N)=C(N)Oc3n[nH]c(C)c32)c(C)s1 (stereo unspecified) | 3.37 |
| CN1CCN(C(=O)/C(=C\c2cccs2)NC(=O)c2ccco2)CC1 | -6.33 (active) |
| Cc1ccc(CN=Cc2[nH]c3ccc(Br)c(Cl)c3c2O)cc1 | 9.43 |

| Compound | z-score |
| --- | --- |
| CN1CC=C2C(C#N)=C(N)C(C#N)(C#N)C(c3ccsc3)C2C1 (stereo unspecified) | 4.07 |
| C1=C(c2ccccc2)Nc2nnnn2C1 | 3.1 |
| Cc1cc(C)c2nc(NNC(=O)c3cc(-c4cccs4)nc4ccccc34)sc2c1 | 3.73 |
| CCN1/C(=C/C(C)=C/c2sc3ccccc3[n+]2CC)Sc2ccccc21 | -3.52 (active) |
| N=c1c2c(-c3ccccc3)c(-c3ccccc3)oc2ncn1CCCN1CCOCC1 | -3.3 (active) |
| O=C(NCc1cccnc1)c1ccc(CN2CCc3ccccc3C2)cc1 | 0.66 |
| c1ccc(CCNc2c3c(nc4ncnn24)CCC3)cc1 | -3.18 (active) |
| CCN1/C(=C/c2ccc3cc(C)ccc3[n+]2CC)Sc2ccccc21 | 16.5 |
| Nc1nc(N2CCN(C(=O)c3ccco3)CC2)nc2ccc(Br)cc12 | -3.6 (active) |
| CNC(=O)C1CC(=O)N/C(=N/N=C(\C)c2cccs2)S1 (stereo unspecified) | 3.72 |
| N#Cc1cccc(NC(=O)CSc2ccc3c4c(cccc24)C(=O)c2ccccc2-3)c1 | 4.94 |
| Cc1ccc(Nc2nc3c([nH]2)c(=O)n(C)c(=O)n3C)cc1 | 3.32 |
| COc1cc2c(cc1OC)C(C)=NCC2 | 0.45 |
| O=C(N=C1SCC(=O)N1c1ccccc1Cl)c1ccccc1 | 5.04 |
| c1ccc2c(c1)CCN(CCCNc1nc3ccccc3n3cnnc13)C2 | -3.05 (active) |
| Cc1oc(C)c2c(=O)ccc3c(c12)OC(N)=C(C#N)C3c1ccccc1 (stereo unspecified) | 6.6 |
| CCN(CC)c1ccc2cc(-c3nc(-c4ccc(OC)cc4)cs3)c(=O)oc2c1 | 17 |
| CC(C)c1ccc(/C=N/NC(=O)c2cccc(Cl)c2)cc1 | -3.75 (active) |
| c1ccc(CN2CCN(c3nc(NCc4ccco4)c4ccccc4n3)CC2)cc1 | -3.17 (active) |
| CCN(CC)c1ccc2cc(S(=O)(=O)c3ccc(Cl)cc3)c(=O)oc2c1 | 6.96 |
| COc1cc2c3nnc(-c4ccccc4)c-3cn(Cc3ccccc3F)c2cc1OC | 12.9 |
| O=C(CSCC(=O)N1CCCc2ccccc21)Nc1nc(-c2ccccc2)cs1 | -4.03 (active) |
| CC1(C)CC(=O)c2sc(NS(=O)(=O)Cc3ccccc3)nc2C1 | 1.07 |
| O=c1[nH]c(-c2ccccn2)nc2sc(-c3ccccc3)cc12 | -6.56 (active) |
